PubChem BioAssay AID1006 (Sanford-Burnham Center for Chemical Genomics, 2008)
The campaign covered roughly 200,000 compounds. About 3,000 (1.5%) were called active. What follows is part of a selection rich in actives, with near analogues and random picks from the rest. Unmarked numbers belong to inactive results.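 The calls were made as follows: active = inhibition above about 50% when tested at 10 µM (limit read from the data); inactive = the rest.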

Biological target: Luciferin 4-monooxygenase (Photinus pyralis) (UniProt P08659)
Test: inhibition of purified FLuc reporter enzyme – biochemical, luminescence, ATPLite, artefact control for luciferase-based inhibitor screens, primary screen (AID 1006)
Details: ATPLite firefly luciferase biochemical luminescence, 10 min; at 10 µM; stronger effect = higher value

Sequence of Luciferin 4-monooxygenase (Photinus pyralis) (P08659 whole entry, looked up): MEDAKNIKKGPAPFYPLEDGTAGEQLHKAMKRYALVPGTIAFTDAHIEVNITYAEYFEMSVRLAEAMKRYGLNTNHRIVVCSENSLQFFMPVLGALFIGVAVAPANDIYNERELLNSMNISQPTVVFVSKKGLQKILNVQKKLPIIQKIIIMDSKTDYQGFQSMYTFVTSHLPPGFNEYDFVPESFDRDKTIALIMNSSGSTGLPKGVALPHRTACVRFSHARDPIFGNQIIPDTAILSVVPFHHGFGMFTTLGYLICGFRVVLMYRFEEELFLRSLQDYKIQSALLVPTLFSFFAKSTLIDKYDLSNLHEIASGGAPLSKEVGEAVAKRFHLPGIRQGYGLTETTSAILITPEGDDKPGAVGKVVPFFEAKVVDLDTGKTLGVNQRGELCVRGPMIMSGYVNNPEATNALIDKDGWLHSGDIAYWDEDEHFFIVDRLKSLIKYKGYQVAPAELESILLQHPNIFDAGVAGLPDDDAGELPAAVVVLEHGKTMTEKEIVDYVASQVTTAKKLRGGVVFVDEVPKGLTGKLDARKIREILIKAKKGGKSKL

SMILES | inhibition
CC(=O)c1ccc(N2CCN(S(=O)(=O)c3c(C)[nH]c(=O)[nH]c3=O)CC2)cc1 | -3%
CCC(=O)Nc1cccc(NC(=O)c2cccnc2)c1 | -0.5%
Cc1ccc(N(C(=O)c2sc(C)nc2C)C(C(=O)NC(C)(C)C)c2ccncc2)cc1 (centres undefined) | -4.2%
Cc1ccc(-n2c(C)cc(C(=O)CN3C(=O)C(=O)N(C4CCCC4)C3=O)c2C)cc1 | -7.1%
c1cc(-c2nn[nH]n2)ccc1CN1CCCCC1 | -3.9%
COc1cccc(-c2cc(C(=O)N/N=C/c3ccc(OC)c(COC(C)=O)c3)c3ccccc3n2)c1 | -1.7%
Cc1occc1C(=O)Nc1nnc(C2CCCCC2)s1 | -4%
Cc1cc(C(=O)N/N=C/c2ccccc2[N+](=O)[O-])c(C)o1 | 32.2%
NC(=O)Cc1nc2scc(-c3ccc(Cl)cc3)c2c(=O)[nH]1 | -1.4%
CCc1ccc(NC(=O)C(=O)N/N=C(\C)CC(=O)NCCOC)cc1 | 10.5%
COc1ccc(/C=C/C(=O)Nc2ccc3c(c2)OCCO3)cc1OC | 10.1%
O=C(OC1CCOC1=O)c1ccc(-c2nc3ccccc3s2)s1 (centres undefined) | 91.4% (active)
COc1ccc(NS(=O)(=O)c2cc(NC(=O)/C=C/c3cc(OC)c(OC)c(OC)c3)ccc2N2CCCCC2)cc1 | -5%
COc1ccc(/C=N/NC(=O)c2ccncc2)cc1CN1CCCc2ccccc21 | -8.3%
CC(=O)Nc1ccn(Cc2c(F)cccc2Cl)n1 | -2.9%
CCOc1ccc2nc(C(=O)N3CCCC(C)C3)sc2c1 (centres undefined) | 56% (active)
Cc1ccc(-n2c(C)cc(/C=C(\C#N)C(=O)NCC3CCCO3)c2C)cc1 (centres undefined) | 72.2% (active)
Cc1nnc(SCC(=O)NNC(=O)c2ccc(Cl)cc2)n1CC1CCCO1 (centres undefined) | -8.3%
O=C(CCC(=O)Nc1ccccc1)N/N=C/c1ccccc1F | -1.2%
CCOc1ccc2nc(Nc3nc4ccc(NC(C)=O)cc4s3)sc2c1 | 8.7%
CC1(C)C2CC=C(/C=N/NC(=O)C3CC3)C1C2 (centres undefined) | -0.4%
O=C(COC(=O)C12CC3CC(CC(O)(C3)C1)C2)NC12CC3CC(CC(C3)C1)C2 | -8.6%

SMILES | inhibition
Cc1ccc(-n2[nH]c(C)c(/C=N/NC(=O)c3cccc([N+](=O)[O-])c3)c2=O)cc1C | 94.9% (active)
O=C1CC(c2c(F)cccc2Cl)C(n2cncn2)C(O)=C1C1NCCc2ccccc21 (centres undefined) | -4.6%
Cc1cc(/C=C2/NC(=O)NC2=O)c(C)n1-c1cccnc1 | 56.5% (active)
COc1ccccc1-n1ccnc1SCC(=O)NC(C)(C)C | -7.3%
CN1c2ccccc2-c2nc3ccccc3n2C1c1ccco1 (centres undefined) | 1.3%
C=CCNc1scc(-c2ccccc2)[n+]1CC=C | -5.9%
CCCc1nnc(NC(=O)c2cc(OC)cc(OC)c2)s1 | -1.1%
CC(C)C(NC(=O)C1CCC(C(C)(C)C)CC1)C(=O)NCCCN1CCCCC1 (centres undefined) | -3%
O=C(CC1CCCCC1)NCc1ccc(F)cc1 | -3.7%
O=C(CCCN1C(=O)/C(=C\c2ccco2)SC1=S)Nc1cccc2ccccc12 | -1.3%
COc1cccc(C(=O)NCCSc2ccc(Br)cc2)c1 | 2.1%
COC(=O)C1C(=O)c2c([nH]c(C(=O)OCCSC)c2C)CC1C (centres undefined) | 50.1% (active)
Cc1ccc(NC(=O)C(=O)NCc2ccc(/C=N/NC(=O)c3c(C)nc4cc(C)ccn34)o2)cc1 | 70.8% (active)
COC(=O)CSc1nccc(-c2cccs2)n1 | 3.7%
CCOc1ccc2nc(NCCNC(=O)C(C)(C)C)c(C)cc2c1 | -2.6%
O=C(NC(Cc1c[nH]c2ccccc12)C(=O)O)/C(=C/c1ccco1)NC(=O)c1ccccc1 (centres undefined) | -0.6%
CCCCOc1ccc(N(CC(=O)NC(C)C)C(=O)CCC(=O)Nc2ccccn2)cc1 | -9.9%
COc1ccc(C(=O)Nc2nncs2)c(OC)c1 | 40%
CCN(CC)C(=O)c1ccc(O)c(OC)c1 | -4%
Cc1ccc(C)c(Cn2nnc3c(=O)[nH]c(C(=O)Nc4ccc(F)cc4)nc32)c1 | -10.1%
CC(C)c1cc(C(N)=O)c(NC(=O)c2cccc(COc3ccc(Br)cc3)c2)s1 | -2.6%
CCc1cc2c(=O)c(-c3ccon3)c(N)oc2cc1OC | 59.4% (active)

SMILES | inhibition
COc1ccc(OC)c(-n2c(=S)[nH]c3cc(C(=O)N4CCCCC4)ccc3c2=O)c1 | -6.8%
Cc1ccccc1-n1c(C)cc(/C=C2\NC(=O)NC2=O)c1C | 83.9% (active)
O=C(NCCc1ccc(F)cc1)c1n[nH]c2ccccc12 | 14.4%
COc1ccc(-c2csc(-c3cccs3)n2)cc1OC | 19.9%
Cc1nnc(SC(C(=O)Nc2cc(Cl)cc(Cl)c2)c2ccccc2)[nH]c1=O (centres undefined) | -3.6%
O=c1oc(/C=C/c2ccccc2)nc2ccccc12 | 80.5% (active)
COc1cccc(CNC(=O)c2n[nH]c3ccccc23)c1 | 51.1% (active)
COc1ccc(-c2csc(Nc3ccccn3)n2)cc1 | 49.9%
CCOc1ccc2nc(SC(CC)C(=O)Nc3cc(C)on3)sc2c1 (centres undefined) | -3.8%
Cc1noc(NS(=O)(=O)c2ccc(N/C=C/C(=O)c3ccccc3)cc2)c1C | -2.7%
Cc1cc(C)c2nc(NC(=O)c3ccc4c(c3)OCO4)sc2c1 | -1.6%
O=C(N/N=C/c1coc2ccccc2c1=O)c1cc2ccccc2o1 | -6.6%
CC(NC(=O)c1cccc2ccccc12)c1ccc2c(c1)CCCC2 (centres undefined) | -6.2%
FC(F)(F)c1nc2ccccc2nc1N/N=C/c1ccc(Cl)cc1 | 8.5%
COc1ccc(NC(=S)N2N=CCC2c2ccccc2)cc1 (centres undefined) | 65.3% (active)
Cn1cc([N+](=O)[O-])c(C(=O)Nc2cnn(Cc3ccc(F)cc3)c2)n1 | -8.5%
O=c1c2c(nc3n1CCCCC3)sc1c(O)cccc12 | 60.4% (active)
O=C(Cc1cccc2ccccc12)Nc1ccc2oc(-c3ccccc3)nc2c1 | 2.6%
Cc1cc2nc(C(F)(F)F)cc(-c3cccs3)n2n1 | -2.2%
O=C(Oc1ccccc1Cl)c1ccc(N2CCOCC2)c([N+](=O)[O-])c1 | -14.3%
